Data on 16 sequences can be found in the supplement of paper PMC6555819.

Common to all, as to experiment: PBM binding z-score (relative to random genomic background probes); higher = stronger binding; sequences stand for … in GC…GCGATTGACAGCGTAGAATGAAGG
Test [1] concerns RARb homodimer (NR concentration 270 nM). In short, it runs like this: (§1)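 Ligand-free nuclear receptor dimers were applied to custom Agilent 4×180K protein-binding microarrays whose double-stranded probes carried direct-repeat seeds, single-nucleotide variants, half-site ablations and random human genomic background sequences in 34-nt variable regions. Incubation lasted 1 h. Binding z-scores were computed against the random background probes from regression-normalized fluorescence.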

Test [2] deals with RARg:RXRa (NR concentration 270 nM, RXRa partner concentration 90 nM). In short, it runs like this:
as §1

In test [3] the test system is RARg homodimer (NR concentration 270 nM). In short, it runs like this: as §1
In test [4] the test system is RXRa DBDmut IVT, anti-RXR (DBD mutation: RXRa K156A/R161A, NR concentration 90 nM). The gist of the method:
as §1

Test [5] relates to RXRa homodimer (NR concentration 180 nM). In short, it runs like this:
as §1

The subject of test [6] is THRa:RXRa (NR concentration 90 nM, RXRa partner concentration 90 nM). In short, it runs like this:
as §1

The subject of test [7] is THRa homodimer (NR concentration 90 nM). In short, it runs like this:
as §1

The subject of test [8] is VDR:RXRa (NR concentration 270 nM, RXRa partner concentration 90 nM). The gist of the method: as §1
In test [9] the test system is VDR homodimer (NR concentration 270 nM). In short, it runs like this: as §1

As to ACTCAGAGGACAAAGGTCAGAGCTACGCCAGTGA, the PBM binding z-score in [1] was found to be 4.56; in [2], 6.51; in test [3], 5.89; in test [4] it was 1.84; in test [5] it was 6.06; in test [6], 3.44. The PBM binding z-score was determined as 0.705 in [7], 3.62 in [8] and 1.43 in test [9].

As for TCATATAGGTAAAAGGTGTAAGTCGGTGTGGTAA, the PBM binding z-score in [1] turned out to be 0.36; in [2], 0.32; in [3] it was 0.0311; in test [4], 1.55; in test [5], 0.644; in test [6], 0.0897. Moreover, the results for the PBM binding z-score in [7] and in [9] were -0.167 and 0.313, respectively.

Regarding ATCTCTAGGAAAGACTCAGTTCAGTGAAGAACGC, the PBM binding z-score was 0.415 in test [1]; -0.181 in test [2]; 0.129 in test [3]; 0.549 in [4]; -0.107 in test [5]; 0.203 in test [6]. The PBM binding z-score in test [7] was found to be 0.155; in [8], 0.436; in [9] it was 1.33.

Turning to CCGCCTGGGGCAGAAAGGTTACCATACCATCCGG, the PBM binding z-score in test [1] was 2.37; in [2], 1.47; in test [3], 1.32; in test [4] it was -0.959; in [5], 1.55; in test [6] it was 1.03. Further, the PBM binding z-score in test [7] was -0.231; in test [8], 0.57; in [9] it was 0.052.

Take CCTAGTTGATCAGGAGGTCACACACCGGATATGA: the PBM binding z-score in test [1] is 3.89; in test [2], 4.82; in test [3] it was 3.78; in test [4], 1.4; in test [5], 4.41; in test [6] it was 3.6. Also, the values for the PBM binding z-score in [7] and in test [9] were 2.51 and 3.06, respectively.

Turning to CCGACTGGGGCGAAGGTTACCATACTCAGTACGA, the PBM binding z-score in test [1] is 0.751; in test [2], 0.697; in [3] it was 0.405; in test [4], -0.021; in test [5], 1.12; in [6], 0.439. For the same sequence, the PBM binding z-score in test [7] was -0.242; in test [8] it was 0.0154; in [9], -0.459.

As to CTCGAAGGGTCGGTTGAGGTGAGTATACGGATAA, the PBM binding z-score in [1] amounted to 1.41; in test [2], 1.55; in test [3], 1.56; in test [4] it was 0.489; in test [5], 1.17; in test [6], 4.74. Also, the results for the PBM binding z-score in [7], in test [8] and in [9] were 1.49, 1.25 and 0.596, respectively.

Turning to CATACAGGGTCAGCTAGGCCAGAGGAGGGACGGC, the PBM binding z-score was found to be 3.12 in test [1]; 4.3 in test [2]; 4.65 in [3]; 1.64 in test [4]; 4.14 in test [5]; 2.75 in test [6]. In addition, the figures for the PBM binding z-score in test [7], in test [8] and in [9] were 0.692, 3.53 and 1.36, respectively.

As to ATACCAAGGTGATCGTCAGGTCGTTGATACTAAC, the PBM binding z-score in test [1] was 1.14; in [2], 1.4; in test [3], 0.502; in [4] it was -0.0242; in [5] it was 0.916; in test [6] it was 2.98. Further, the PBM binding z-score in test [7] was 1.76; in [8], 1.36; in [9], 1.12.

As for AGAATGAGGTTATTAAGATCATGGAATTGCGGTC, the PBM binding z-score in [1] is 0.78; in [2], 1.25; in test [3] it was 0.948; in test [4], 1.87; in test [5] it was 1.73; in test [6] it was 2.17. Moreover, the PBM binding z-score was 0.524 in test [7], 3.3 in [8] and 1.5 in test [9].

In the case of AAACCAAGGTGATCGTGAGGTCGTTGATACTAAC, the PBM binding z-score in [1] was 1.41; in [2], 2.02; in test [3] it was 0.373; in test [4] it was 0.896; in test [5], 1.55; in test [6], 3.5. Also, the PBM binding z-score turned out to be 2.46 in [7], 3.21 in test [8] and 2.81 in [9].

With ACTAGCAGGCCTAGGGTCACTCAAGATTAGTCCG, the PBM binding z-score in [1] was determined as 2.83; in test [2], 2.61; in [3], 2.35; in test [4], 0.221; in test [5], 3.15; in test [6], 3.27. For the same sequence, the PBM binding z-score was determined as 2.26 in [7], 2.03 in test [8] and 1.07 in test [9].

As for ATCTCTAGCTAAAGATAGTTCAGTGAATGCAAAT, the PBM binding z-score in [1] is 0.481; in [2], 0.461; in [3], 0.353; in [4] it was -0.2; in test [5], 0.159; in test [6], 0.114. In addition, the PBM binding z-score is -0.112 in test [7], 0.182 in test [8] and 0.516 in [9].

With TTACCAAGGTGAGCTGAGGTCGTTGTTCCAACTC, the PBM binding z-score in test [1] was 1.84; in [2], 1.31; in [3], 0.592; in [4], 0.437; in test [5] it was 1.42; in test [6], 4.75. Also, the PBM binding z-score in test [7] was 2.02; in [8], 4.15; in test [9] it was 2.12.

For the sequence TCTCGGAGGACACGAAAGTCAGAGCTTTCCAGAG, the PBM binding z-score in test [1] was 0.384; in [2] it was 0.378; in test [3] it was 1.08; in test [4], 0.647; in test [5] it was -0.0691; in test [6] it was 1.21. Further, the PBM binding z-score was 0.236 in [7] and -0.621 in test [9].

As for ACTTACGGGTCAACGCGGTTATAGCACGCGTATA, the PBM binding z-score in [1] was determined as 3.18; in test [2], 5.42; in test [3], 5.07; in test [4], 1.88; in [5], 5.68; in test [6] it was 2.97. In addition, the values for the PBM binding z-score in [7] and in [9] were 0.345 and 1.45, respectively.
